Source: PubChem (National Center for Advancing Translational Sciences (NCATS))
Methyltransferases: Primary Screen for Target Class Profiling of Small Molecule Inhibitors of Methyltransferases | purified enzyme, MTase-Glo SAH luminescence; active compounds read low | actives 3.9% (n = 25,000) | AID 1745853, 2022 | calls only at 40 µM; call rule not given here
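Each enzyme was assayed with SAM and its substrate. SAH formation detected by MTase-Glo luminescence; single-point 40 uM screen[…].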
MTase-Glo ctr: Counterscreen for Target Class Profiling of Small Molecule Inhibitors of Methyltransferases | shares compounds with Methyltransferases | MTase-Glo coupled enzymes, SAH conversion luminescence, no MTase | Potency, µM (highest dose often 57.3 µM), inactives show at the top dose activity change, negative = inhibition, usual class: inhibitors | actives 6% (n = 180); active = well fitted inhibition curve with a large enough effect; inconclusive = small, poorly fitted or top-dose-only effect; also: potency is read from the fitted curve at half-maximal effect
An asterisk follows results filed as active; i = inactive; ? = inconclusive; + = active, no number; [ ] = another dose, or the depositor's remark. The full list was thinned out, with hits kept by preference. % is scaled to controls: 0 for no effect and ±100 for the full control effect.

SMILES	Methyltransferases	others
N#Cc1cnc(N2CC3CCC(C2)N3CC(F)(F)F)s1	+	MTase-Glo ctr=-2%[85.7 µM]
Cc1ccc(CNC(=O)CCCc2nnc3n4nc(-c5ccccc5)nc4c4ccccc4n23)cc1	i
CC1(C(=O)NC2CCCCCC2)Cn2c(nc3ccccc32)C(=O)N1CC1CCCO1 (stereo not drawn)	i
CCN(CCCNC(=O)CCc1nnc2n(Cc3ccccc3)c(=O)c3ccccc3n12)c1ccccc1	i
COc1ccnc(-c2nnc3ccc(Nc4cc(OC)c(OC)c(OC)c4)nn23)c1	+	MTase-Glo ctr=-4%[85.7 µM]
Cc1csc(CN(C)C(=O)CC(c2ccccc2)c2ccc3c(c2)OCO3)n1 (stereo not drawn)	i
Cc1cc(F)ccc1-c1nc(NCCN=C(N)NC#N)nc2c1ccc(=O)n2-c1c(F)cccc1F	i
CCOc1cc2oc(=O)cc(-c3ccccc3)c2cc1Cl	i
Cc1cc2c(cc3n2CC(C)(C(=O)NC2CCCCCCC2)N(CCCN2CCCCCC2)C3=O)o1 (stereo not drawn)	i
CCCc1nc(CN(CC)C(=O)c2ccc(NC(=O)C3CCC3)cc2)no1	i
CCOc1ccc(-c2cc3n(n2)CC(C)(C(=O)NC2CCCCC2)N(C2CCCCC2)C3=O)cc1 (stereo not drawn)	i
N#Cc1ccccc1-c1cc2c(ccn2Cc2ccncc2)c(N2CCOCC2)n1	+	MTase-Glo ctr=4%[85.7 µM]
COc1ccc2c(c1)C(CN1CCN(c3ccc4oc(C(=O)O)cc4c3Cl)CC1)=CC(C)(C)CO2	+	MTase-Glo ctr=-6%
COCCNC(=O)CCc1nnc2n(Cc3ccccc3Cl)c(=O)c3ccccc3n12	i
Cc1cncc(C(=O)NC2CCN(c3ccc(=O)n(C)n3)CC2)c1	i
CCCCNC(=O)C1CCc2sc(C(=O)N3CCCCC3)cc2C1 (stereo not drawn)	i
CC1=CC(=O)C2C(C)(C)CCC[C@]2(C)[C@H]1CC[C@H](C)CC(=O)O (stereo partly drawn)	i
Cc1ccccc1N1C(=O)c2cc3sccc3n2CC1(C)C(=O)NC1CCCCC1C (stereo not drawn)	i
CCc1ccc(CNC(=O)c2cc3n(n2)CC(C)(C(=O)NC2CCCC2)N(C)C3=O)cc1 (stereo not drawn)	i
c1ccc(CCNc2nc3c(-c4ccccc4)nnn3c3ccccc23)cc1	i
CCNC(=O)Nc1ncc(-c2cc(-c3c(C)cc(OC)cc3C)nc(-c3cnccn3)n2)s1	i
O=C(COC(=O)C(Cc1c[nH]c2ccccc12)NC(=O)c1ccc(Br)cc1)c1ccccc1 (stereo not drawn)	i
CC(C)OCCCN1C(=O)c2ccc(-c3ccco3)n2CC1(C)C(=O)NC1CCCCCCC1 (stereo not drawn)	i
O=C1OC2(CCN(C(=O)c3ccco3)CC2)CN1CCOc1ccccc1	i
COc1cncc(Nc2ncc(-c3ccccc3OC)c3c2OCC3)c1	+	MTase-Glo ctr=-3%[85.7 µM]
SMILES	Methyltransferases	others
O=C(O)/C=C/c1ccc(O)c(O[C@@H]2O[C@H](CO)[C@@H](O)[C@H](O)[C@H]2O)c1	i
Cc1cnc(CCNC(=O)c2n[nH]c(=O)c3ccccc23)n1C1CCCCC1	+	MTase-Glo ctr=-6%
O=C(NCCc1ccco1)c1cc2n(n1)CCCN(Cc1ccc(Cl)cc1)C2=O	i
COc1ccc(S(=O)(=O)NC[C@H]2Cn3c(-c4ccc(Cl)cc4)cnc3CO2)cc1	+	MTase-Glo ctr=-2%[85.7 µM]
O=C(CCc1ccccc1)N1CCCC(CN2CCCC2)CC1 (stereo not drawn)	i
CC1(C(=O)NC2CCCCC2)Cn2c(ccc2-c2ccccc2)C(=O)N1CCc1cccs1 (stereo not drawn)	i
COc1cc2ncnc(Nc3ccc(F)c(Cl)c3)c2cc1NC(=O)/C=C/CN1CCCCC1	+
Cc1cccc(CNC(=O)C2(C)Cn3cnc(C(=O)NCc4ccccc4)c3C(=O)N2C2CC2)c1 (stereo not drawn)	i
Cn1nccc1CCC(=O)N1CCN(C(=O)C2CCC2)[C@@H]2CS(=O)(=O)C[C@@H]21	i
Cc1ccc(NC(=O)Cn2nc3n(C(C)C)c(=O)c4ccc(C(=O)NC5CCCC5)cc4n3c2=O)c(C)c1	i
CCC(C)OC(=O)C(C)Oc1ccc2c(=O)c(-c3ccc(OC)c(OC)c3)c(C(F)(F)F)oc2c1 (stereo not drawn)	i
COc1cccc(-c2[nH]cnc2-c2ccccc2)c1OCCCN(C)C	i
O=S(=O)(Nc1ccc(Cl)c(C(F)(F)F)c1)c1ccc2[nH]c3c(c2c1)CCCC3	i
COc1ccc(OC)c(CNC(=O)Cn2ccc3cc(S(=O)(=O)N4CCCCC4)ccc32)c1	i
Cn1c(=O)n(C)c2cc(S(=O)(=O)NCCCc3ccccc3)ccc21	i
CC(C)NC(=O)c1ccc2c(=O)n(Cc3ccccc3)c3nn(Cc4cccc(Cl)c4)c(=O)n3c2c1	i
COc1ccccc1CNC(=O)C1(C)Cn2nc(-c3ccccc3)cc2C(=O)N1c1cccc(Cl)c1C (stereo not drawn)	i
CC1CCC2(NC1)OC1CC3C4CC=C5CC(O[C@@H]6O[C@H](CO)[C@@H](O[C@@H]7O[C@@H](C)[C@H](O)[C@@H](O)[C@H]7O)[C@H](O)[C@H]6O[C@@H]6O[C@@H](C)[C@H](O)[C@@H](O)[C@H]6O)CCC5(C)C4CCC3(C)C1C2C (stereo partly drawn)	i
O=C(CCc1ccccc1)N1CCNc2cnc(Nc3cccnc3)nc2C1	+	MTase-Glo ctr=-1%[85.7 µM]
CCCn1c(=O)c2ccc(C(=O)NC(C)C)cc2n2c(=O)n(CC(=O)Nc3cccc(C)c3)nc12	i
COc1ccc(CCN2C(=O)c3cc4occc4n3CC2(C)C(=O)NC2CCCCC2C)c(OC)c1 (stereo not drawn)	i
COc1cccc(CNC(=O)CCc2nnc3n(CCc4ccccc4)c(=O)c4ccccc4n23)c1	i
O=C(CCc1nnc2n(Cc3ccc(Cl)cc3)c(=O)c3ccccc3n12)NC1CCCCC1	i
O=C(/C=C/c1ccccc1)OCC1=CC[C@@H]2C(C(=O)O)=CO[C@@H](O[C@@H]3O[C@H](CO)[C@@H](O)[C@H](O)[C@H]3O)[C@H]12	i
COc1ccc(CN2C(=O)c3ccc(-c4ccco4)n3CC2(C)C(=O)NC2CCCC(C)C2C)cc1 (stereo not drawn)	i
SMILES	Methyltransferases	others
COC(=O)c1cc2n(n1)CC(C)(C(=O)NC1CCCC1)N(c1ccccc1C)C2=O (stereo not drawn)	i
Cc1cc(-c2nc3ccncc3[nH]2)c(C)[nH]1	+	MTase-Glo ctr=-3%[114 µM]
CN1CCCC2(C1)CN(C)c1ccc(C(=O)NCC3CCCCC3)cc12 (stereo not drawn)	+	MTase-Glo ctr=-1%[85.7 µM]
CCC(C)NC(=O)c1ccc2c(=O)nc3c(-c4cccc(C)c4)n[nH]n3c2c1 (stereo not drawn)	i
CCOc1ccc(C2c3cccn3-c3sc4c(c3CN2C(=O)Nc2ccc(F)cc2F)CCCC4)cc1 (stereo not drawn)	i
Cc1oc(C(O)c2ccccc2)nc1C(=O)Nc1ccc(C(=O)Nc2ccccc2)cc1 (stereo not drawn)	i
CC1CCN(S(=O)(=O)c2cccc3c2C(=O)c2ccccc2C3=O)CC1	i
CCCC1c2cccn2CCN1C(=O)NC1(CC(=O)OCC)CCCCC1 (stereo not drawn)	i
COc1c(C)c(OCC=C(C)C)cc2c1CNC2=O	i
Oc1ccc(NCCN2CCCC2)cc1	+	MTase-Glo ctr=-6%[114 µM]
